The full ranking holds about 18,000 sequences; the median of “log2 normalized intensity” is about 0.39, and the highest 2% start at about 6.6. The full list was thinned out, with the highest values kept by preference.
These sequences were tested against T1, HNF4alpha2 (COS-7 nuclear extract) (Homo sapiens, UniProt P41235 1-474) (assay: protein-binding microarray; COS-7 nuclear extract on double-stranded Agilent 4x180k PBM; binding buffer, salt, pH and temperature not given in the material; high values mean tight binding). Conditions: chain copies: 2; label: 3' end of strand 1 on the slide; dsDNA, one strand shown.
T1 sequence: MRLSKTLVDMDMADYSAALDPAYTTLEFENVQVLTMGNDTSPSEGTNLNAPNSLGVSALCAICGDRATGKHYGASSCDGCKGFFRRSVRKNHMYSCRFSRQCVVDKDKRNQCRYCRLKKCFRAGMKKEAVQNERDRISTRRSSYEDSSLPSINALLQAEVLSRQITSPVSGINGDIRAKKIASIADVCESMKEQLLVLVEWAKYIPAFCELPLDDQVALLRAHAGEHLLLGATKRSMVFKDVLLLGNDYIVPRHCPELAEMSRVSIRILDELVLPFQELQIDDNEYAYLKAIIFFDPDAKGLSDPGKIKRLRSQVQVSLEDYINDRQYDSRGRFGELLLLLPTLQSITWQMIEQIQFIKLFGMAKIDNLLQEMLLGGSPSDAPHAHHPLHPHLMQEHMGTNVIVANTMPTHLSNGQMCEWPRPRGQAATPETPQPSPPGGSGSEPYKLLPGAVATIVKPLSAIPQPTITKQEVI
Method in brief: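 A human HNF4α isoform was expressed in COS-7 cells by transient CaPO4 transfection, and nuclear extracts were prepared. These were applied to a custom Agilent SurePrint G3 4x180k array carrying ~44,000 test sequences in quadruplicate as double-stranded ~60-nt oligonucleotides, and an Agilent G2565CA scanner imaged bound HNF4α at 2-µm resolution. The background-corrected, normalized gProcessedSignal from Agilent software was used as the binding signal.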

Sequence	binding signal [log2 normalized intensity]
GCGGCTTCAGAGGCCAGCAGTGCTTTTCCCGCCTAGGGAGATTAGAGTATCGGTCGA	-0.963
GTCCAAAGGTCAGCAAGCCTGGAGTTCTGAGCCTAGGGAGATTAGAGTATCGGTCGA	4.22
TGCCCTTGACTTTTTGTGGGGGCAGATGTTGCCTAGGGAGATTAGAGTATCGGTCGA	1.86
CCGCGACAAGCGTCGCTGAGTGGAGGCCCAGCCTAGGGAGATTAGAGTATCGGTCGA	-0.847
CCCTCGACCTTTGCCCTCCATAAGGGGGAGGCCTAGGGAGATTAGAGTATCGGTCGA	6.24
CATCTTTGAGCTGGATGACCTTTGTCCTGGGCCTAGGGAGATTAGAGTATCGGTCGA	8.57
CTGCCAAAGCTCACAGATGTGGAATGAAACGCCTAGGGAGATTAGAGTATCGGTCGA	-0.0699
AACCCTTGCACTGCTGGTTTTTGTCAAAGAGCCTAGGGAGATTAGAGTATCGGTCGA	0.709
ATCCCCGCTCCCCTCCCCCACCCGCGGTCCGCCTAGGGAGATTAGAGTATCGGTCGA	6.38
ACCACTTTGAAATAGTGACCTCTGCTGGCCGCCTAGGGAGATTAGAGTATCGGTCGA	2.65
GGAGGACTTTGGAATGGCAGTGCTTGTCCAGCCTAGGGAGATTAGAGTATCGGTCGA	1.83
CTTCCCAGCTGCTGGTCAAAGGGCATTACTGCCTAGGGAGATTAGAGTATCGGTCGA	4.94
TTCCAAAGGTCACCCGTATTCCTTAGCTTAGCCTAGGGAGATTAGAGTATCGGTCGA	1.6
TAATTGCCCTTTGCCCTTTGCCCAACCCTCGCCTAGGGAGATTAGAGTATCGGTCGA	7.02
TCTGCACAAAATACAAGTCGTAAAGACCTTGCCTAGGGAGATTAGAGTATCGGTCGA	0.709
GACATCTGGAAATGTTTGTAGGGACTTTGAGCCTAGGGAGATTAGAGTATCGGTCGA	4.28

Sequence	binding signal [log2 normalized intensity]
CTGGCAAAGCCATGAAGCAATTCTGAGCCCGCCTAGGGAGATTAGAGTATCGGTCGA	-0.972
TTGGCTAAAGTCCAAATTCCTTGGAATACAGCCTAGGGAGATTAGAGTATCGGTCGA	3.12
TTTTCCTTGGCTGTGCTGCCCTTTGCCCTTGCCTAGGGAGATTAGAGTATCGGTCGA	7.6
CTGACCTCAAGTGACCTTTGACCTCTGGCCGCCTAGGGAGATTAGAGTATCGGTCGA	11
GAGAAGTTGCTCTTTACACCATTGCAAGGAGCCTAGGGAGATTAGAGTATCGGTCGA	-0.941
TCTAAGACATAACACAGGTGACCTTTGCTCGCCTAGGGAGATTAGAGTATCGGTCGA	8.37
CGAACCTGTCTCCAGAGGACTTGCGGTGTTGCCTAGGGAGATTAGAGTATCGGTCGA	0.482
ATTTATCAAGATGAACTTTGACCCACCTACGCCTAGGGAGATTAGAGTATCGGTCGA	8.26
CTTCAAGTCAGTTGCATGCAACCTTTGTCCGCCTAGGGAGATTAGAGTATCGGTCGA	5.67
ACACAGTACTTTGTACATGGGAATAGACATGCCTAGGGAGATTAGAGTATCGGTCGA	0.863
TATTCCCAGGTTCCAAAGGTCACCCGTATTGCCTAGGGAGATTAGAGTATCGGTCGA	6.51
AGAGCACAACCTTTGGCCGTGCATGCTTGGGCCTAGGGAGATTAGAGTATCGGTCGA	1.84
CTCTCCCTCCTCTCTGAGCAGTCAAACTGGGCCTAGGGAGATTAGAGTATCGGTCGA	1.96
AGAAATGTTATCTCAGTAGACTAACGTATGGCCTAGGGAGATTAGAGTATCGGTCGA	0.476
AAACTTTAGTAGTCCAAAGCTCAGATTGCCGCCTAGGGAGATTAGAGTATCGGTCGA	0.566

From article PMC10726135, “HNF4α isoforms regulate the circadian balance between carbohydrate and lipid metabolism in the liver”
